About 14,000 (4.5%) of roughly 310,000 compounds showed an effect of 50% or more. Effects have a minus sign here. This is one part of a sample in which strong results are shown more often than they occur.
What follows are molecules tested against human ether-à-go-go-related gene (hERG) potassium channel (human, UniProt Q12809) (assay: primary screen, population patch clamp on CHO cells stably expressing hERG; higher = less effect of the substance).
Sequence of human ether-à-go-go-related gene (hERG) potassium channel (Q12809 whole entry, looked up): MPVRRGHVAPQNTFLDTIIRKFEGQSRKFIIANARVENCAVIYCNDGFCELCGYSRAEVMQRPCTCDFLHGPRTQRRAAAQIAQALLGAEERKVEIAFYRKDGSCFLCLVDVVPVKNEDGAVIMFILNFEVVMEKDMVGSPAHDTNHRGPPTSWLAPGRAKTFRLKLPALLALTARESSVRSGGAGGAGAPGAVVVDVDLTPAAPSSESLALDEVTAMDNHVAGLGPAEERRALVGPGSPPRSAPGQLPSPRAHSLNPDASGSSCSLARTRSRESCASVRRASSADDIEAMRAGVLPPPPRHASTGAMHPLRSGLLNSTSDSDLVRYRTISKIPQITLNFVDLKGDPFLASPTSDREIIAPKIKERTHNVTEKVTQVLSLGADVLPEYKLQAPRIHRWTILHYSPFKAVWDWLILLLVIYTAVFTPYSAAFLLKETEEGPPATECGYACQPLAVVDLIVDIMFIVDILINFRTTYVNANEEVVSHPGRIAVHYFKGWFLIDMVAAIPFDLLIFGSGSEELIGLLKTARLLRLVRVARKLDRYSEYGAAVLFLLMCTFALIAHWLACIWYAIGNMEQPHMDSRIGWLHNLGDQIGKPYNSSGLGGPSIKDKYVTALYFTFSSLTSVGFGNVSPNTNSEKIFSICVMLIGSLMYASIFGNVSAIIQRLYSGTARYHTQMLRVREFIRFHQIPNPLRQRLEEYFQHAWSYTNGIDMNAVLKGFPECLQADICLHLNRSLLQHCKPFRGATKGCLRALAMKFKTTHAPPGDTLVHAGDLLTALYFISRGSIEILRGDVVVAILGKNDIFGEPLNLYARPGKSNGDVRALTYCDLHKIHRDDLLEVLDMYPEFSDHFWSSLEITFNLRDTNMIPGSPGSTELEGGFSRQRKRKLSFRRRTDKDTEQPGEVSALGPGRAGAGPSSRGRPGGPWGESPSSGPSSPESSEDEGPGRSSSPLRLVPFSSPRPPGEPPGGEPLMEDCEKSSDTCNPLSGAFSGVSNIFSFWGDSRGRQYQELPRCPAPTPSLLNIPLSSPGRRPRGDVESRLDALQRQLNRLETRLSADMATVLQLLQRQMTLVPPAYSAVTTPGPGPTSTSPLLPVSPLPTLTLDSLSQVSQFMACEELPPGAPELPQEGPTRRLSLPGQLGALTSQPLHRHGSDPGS
With `C=CCn1c(COc2ccccc2OC)nc2ccccc21` the “hERG current change (%, negative = inhibition) at 10uM” value was -0.267%. `O=[N+]([O-])c1cccc(CN2CCC(Cc3ccccc3)CC2)c1` was tested, and the “hERG current change (%, negative = inhibition) at 10uM” value was -31.4%. For `CCn1c(C2CCN(Cc3ccccc3)CC2)n[nH]c1=S`, the “hERG current change (%, negative = inhibition) at 10uM” value was -17.3%. For `CCc1cc(=O)oc2c3c(cc(OCC(=O)NCCCOC)c12)OC(C)(C)CC3`, the “hERG current change (%, negative = inhibition) at 10uM” value was 8.45%. For `CCn1ccnc1CN1CCCC(C(=O)c2cc(C)c(OC)c(C)c2)C1` (centres unmarked), the “hERG current change (%, negative = inhibition) at 10uM” value was -23.2%. `O=C(C1CC(=O)N(c2ccccc2)C1)N1CCN(c2ccc(F)cc2)CC1` (centres unmarked) was tested, and the “hERG current change (%, negative = inhibition) at 10uM” value was -56.7%. For `CN(CC(=O)Nc1ccc(Cl)c(Cl)c1)CC(=O)Nc1ccc2c(c1)OCO2`, the “hERG current change (%, negative = inhibition) at 10uM” value was -3.52%. For `N/C(=N\OC(=O)c1cccc(C(F)(F)F)c1)c1cnccn1`, the “hERG current change (%, negative = inhibition) at 10uM” value was 16.7%. `CCNC(=S)NNC(=O)CCc1nc2cc(Cl)ccc2n(Cc2ccccc2)c1=O` was tested, and the “hERG current change (%, negative = inhibition) at 10uM” value was -54.7%. `Cc1cc(=O)oc2c(CN3CCCC3)c(O)c(Cl)cc12` was tested, and the “hERG current change (%, negative = inhibition) at 10uM” value was 5.35%. `Cc1onc(-c2ccccc2)c1C(=O)OCC(=O)NC(C)c1ccc(Cl)cc1` (centres unmarked) was tested, and the “hERG current change (%, negative = inhibition) at 10uM” value was -7.03%. For `Cc1ccc(NC(=O)c2cc(S(=O)(=O)N(C)C)ccc2N2CCCC2)cc1S(=O)(=O)N(C)C`, the “hERG current change (%, negative = inhibition) at 10uM” value was -26.5%. In the case of `CCc1ccc(NC(=S)N(CCN2CCCCC2)Cc2ccco2)cc1`, the “hERG current change (%, negative = inhibition) at 10uM” value is reported as -75.4%. In the case of `COc1ccc(CNC(=O)CCc2nc3cc(S(=O)(=O)N(C)C)ccc3n2C)cc1OC`, the “hERG current change (%, negative = inhibition) at 10uM” value is reported as 14.3%. With `O=C(COC(=O)c1ccccc1O)Nc1ccc(S(=O)(=O)N2CCCCC2)cc1` the “hERG current change (%, negative = inhibition) at 10uM” value was 3.29%. With `CCC(c1nnnn1Cc1ccco1)N(Cc1cc2cc(OC)ccc2[nH]c1=O)C1CCCCC1` (centres unmarked) the “hERG current change (%, negative = inhibition) at 10uM” value was -6.37%. For `C=CCn1c(SCC(=O)Nc2cc(C)on2)nc2sc(CC)cc2c1=O`, the “hERG current change (%, negative = inhibition) at 10uM” value was 1.3%. In the case of `CCN(CC)C(=O)/C(=C\c1ccc2c(c1)OCO2)NC(=O)c1ccc(Br)cc1`, the “hERG current change (%, negative = inhibition) at 10uM” value is reported as -63.5%. `COc1cc(C(=O)N2CCN(C(=O)COc3ccc4ccccc4c3)CC2)cc(OC)c1OC` was tested, and the “hERG current change (%, negative = inhibition) at 10uM” value was -73%. In the case of `COc1ccc(-n2nc(C(=O)NCC(=O)N(C)Cc3ccccc3)c3ccccc3c2=O)cc1`, the “hERG current change (%, negative = inhibition) at 10uM” value is reported as -8.21%. In the case of `Cc1ccc(NC(=O)c2nnn(-c3ccc4c(c3)OCCO4)c2N)cc1`, the “hERG current change (%, negative = inhibition) at 10uM” value is reported as 9.9%. `COc1ccc(-c2nn(-c3ccccc3C)cc2CNC(C)c2cn(C)nc2C)cc1F` (centres unmarked) was tested, and the “hERG current change (%, negative = inhibition) at 10uM” value was -1.99%. With `O=c1cc(Nc2ccc3c(c2)OCCO3)[nH]c(=O)n1-c1ccc(Br)cc1` the “hERG current change (%, negative = inhibition) at 10uM” value was 14.3%. With `Cn1c(=O)c(=O)n(C)c2cc(S(=O)(=O)CCC(=O)Nc3ccc(F)cc3)ccc21` the “hERG current change (%, negative = inhibition) at 10uM” value was -2.6%. With `Nc1nc(CN2CCN(c3ccccn3)CC2)nc(Nc2ccc(Cl)cc2)n1` the “hERG current change (%, negative = inhibition) at 10uM” value was -74.8%. With `CC(C)(C)NC(=O)CSc1ncccc1-c1nc2ccccc2[nH]1` the “hERG current change (%, negative = inhibition) at 10uM” value was -4.73%. With `CCn1cnc2sc(C(=O)N(Cc3ccc(N(C)C)cc3)Cc3ccco3)c(C)c2c1=O` the “hERG current change (%, negative = inhibition) at 10uM” value was -22.2%. With `COCCCn1c(SCC(=O)NC2CCCCC2)nnc1-c1ccco1` the “hERG current change (%, negative = inhibition) at 10uM” value was -3.26%. With `COc1ccc(CN(C)C(=O)COC(=O)c2ccc3c(c2)OCO3)cc1OC` the “hERG current change (%, negative = inhibition) at 10uM” value was -3.84%. In the case of `CC1CCCCC1NC(=O)COC(=O)CCC(=O)c1cccs1` (centres unmarked), the “hERG current change (%, negative = inhibition) at 10uM” value is reported as 17.3%. For `O=C(CN1C(=O)CSc2ncccc21)Nc1cccc(Cl)c1`, the “hERG current change (%, negative = inhibition) at 10uM” value was -25.4%. In the case of `CN1OC(COC(=O)c2ccc(Cl)cc2)CC1c1ccccc1` (centres unmarked), the “hERG current change (%, negative = inhibition) at 10uM” value is reported as -4.56%. In the case of `Cc1ccc(OCC(=O)O/N=C(\N)Cc2ccc([N+](=O)[O-])cc2)cc1C`, the “hERG current change (%, negative = inhibition) at 10uM” value is reported as -32.7%. For `O=C(CCN1C(=O)COc2ccccc21)NCCCN1CCN(c2ccc(F)cc2)CC1`, the “hERG current change (%, negative = inhibition) at 10uM” value was -63.7%. `Cc1cc(C(=O)N2CCC(Cc3ccccc3)CC2)ccc1[N+](=O)[O-]` was tested, and the “hERG current change (%, negative = inhibition) at 10uM” value was -38.5%. In the case of `O=c1oc(-c2ccc([N+](=O)[O-])cc2)nc2ccccc12`, the “hERG current change (%, negative = inhibition) at 10uM” value is reported as 18.2%. `CCn1cc(C(=O)N2CCN(c3ccc(C(C)=O)cc3)CC2)c2cc(OC)c(OC)cc2c1=O` was tested, and the “hERG current change (%, negative = inhibition) at 10uM” value was -44.3%. For `O=[N+]([O-])c1cc(Cl)ccc1Sc1ccccn1`, the “hERG current change (%, negative = inhibition) at 10uM” value was 3.65%. In the case of `Oc1ccc(C=NCCc2ccccc2)cc1`, the “hERG current change (%, negative = inhibition) at 10uM” value is reported as 10.2%. With `Cc1cccc(OC2CCN(Cc3c(C(=O)N4CCCC4)nc4ccccn34)CC2)c1` the “hERG current change (%, negative = inhibition) at 10uM” value was -59.4%. In the case of `Cn1cccc1C(=O)NC(=O)COC(=O)c1ccccc1O`, the “hERG current change (%, negative = inhibition) at 10uM” value is reported as -6.93%. With `O=C1CSC(c2ccccc2)N1c1ccc(F)cc1F` (centres unmarked) the “hERG current change (%, negative = inhibition) at 10uM” value was 4.37%. With `O=C(NCc1cccc(Cl)c1)c1cnccn1` the “hERG current change (%, negative = inhibition) at 10uM” value was -9.28%. With `Cc1ccc(NC(=O)COC(=O)CSCC(=O)Nc2cc(C)on2)c(C)c1` the “hERG current change (%, negative = inhibition) at 10uM” value was -17.9%. In the case of `O=C(NCCCn1ccnc1)c1nn2c(C(F)(F)F)cc(-c3ccc(Br)cc3)nc2c1Cl`, the “hERG current change (%, negative = inhibition) at 10uM” value is reported as -65.7%. `O=C(c1cccc(Cl)c1)C1CCCN(Cc2cccc3cnccc23)C1` (centres unmarked) was tested, and the “hERG current change (%, negative = inhibition) at 10uM” value was -32.7%. `Cc1nn(C)cc1CN1CCC(CO)(CCOc2ccccc2)CC1` was tested, and the “hERG current change (%, negative = inhibition) at 10uM” value was -22.6%. For `Cc1cc(C2(c3ccc(O)c(C)c3)C(=O)N(C)c3ccc(Br)cc32)ccc1O`, the “hERG current change (%, negative = inhibition) at 10uM” value was -2.28%. `O=C(CN1CCCCC1)N1N=C(c2cccs2)CC1c1cccs1` (centres unmarked) was tested, and the “hERG current change (%, negative = inhibition) at 10uM” value was -58.7%. With `COc1cc(/C=C(/NC(=O)c2ccccc2)C(=O)N2CCOCC2)c([N+](=O)[O-])cc1OC` the “hERG current change (%, negative = inhibition) at 10uM” value was -3.92%. `O=C1c2cccc3c([N+](=O)[O-])ccc(c23)C(=O)N1c1ccccn1` was tested, and the “hERG current change (%, negative = inhibition) at 10uM” value was 7.95%. With `Cc1cccc(OCC(O)CN2CC3(C)CC2CC(C)(C)C3)c1` (centres unmarked) the “hERG current change (%, negative = inhibition) at 10uM” value was -67.6%. For `CCCNC(=O)c1ccc(N2CCC3(CC2)CC(c2ccccc2)=NO3)c(NC(=O)c2cccc(OC)c2)c1`, the “hERG current change (%, negative = inhibition) at 10uM” value was -68.6%. For `COC(=O)c1ccc(CN2CCN(CCCc3ccccc3)C(CCO)C2)cc1` (centres unmarked), the “hERG current change (%, negative = inhibition) at 10uM” value was -64.1%. With `CC(=O)Nc1ccc(CN2CCN(CCc3ccccc3)C(CCO)C2)cc1` (centres unmarked) the “hERG current change (%, negative = inhibition) at 10uM” value was -51.8%. With `OCC(O)C1OC(Nc2ccc(Br)cc2)C(O)C1O` (centres unmarked) the “hERG current change (%, negative = inhibition) at 10uM” value was 16.7%. With `CCN1CCC[C@H]1CNC(=O)c1c(O)c(Cl)cc(Cl)c1OC` the “hERG current change (%, negative = inhibition) at 10uM” value was -10.4%. With `CCOc1cc(CNCCc2ccc(S(N)(=O)=O)cc2)ccc1OCC(=O)NC(C)(C)C.Cl` the “hERG current change (%, negative = inhibition) at 10uM” value was 4.8%. `CCCNCc1cc(OC)c(OCc2ccccc2)cc1Br.Cl` was tested, and the “hERG current change (%, negative = inhibition) at 10uM” value was -28.2%. In the case of `CCCC(=O)NCc1cc(-c2nn(C)c(=O)c3ccccc23)ccc1OC`, the “hERG current change (%, negative = inhibition) at 10uM” value is reported as 7.01%. For `CCN(Cc1ccccc1)C(=O)C1CCN(C/C(C)=C/c2ccccc2)CC1.O=C(O)C(=O)O`, the “hERG current change (%, negative = inhibition) at 10uM” value was -70.4%. For `CCOC(=O)c1c(Nc2ccccc2)sc(/C=C2\C=Nc3ccccc32)c1O`, the “hERG current change (%, negative = inhibition) at 10uM” value was 0.585%.
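Also: peak tail current of the secondary pulse compared with the same well before compound.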
